Source: PubChem BioAssay AID1347155 (National Center for Advancing Translational Sciences (NCATS), 2019)
Where “and” joins values, the source holds several entries; their conditions need not be identical. Equal entries are not always repeated. Inconclusive results are not listed. Where a call stands in place of a potency, no number is given. Calls of active or inactive are those of the source. Calls follow the shape of the dose curve; as a rule, active = well fitted inhibition curve with a large enough effect; inconclusive = small, poorly fitted or top-dose-only effect; inactive = no such curve, though single readings can be large or run the other way. *1 amine or outer side, *2 acyl side, *3 side chain or, on linkers, in order; H or OH if unused. Where a SMILES comes first, the peptide text is derived from it. Bridges are numbered along the chain shown (N, C = ends). Roman numbers before positions name the chains, in order. [ ]: non-standard residue; d: D form. ξ: configuration not given here. Actinocin(9to1) = Cc1c2oc3c(C)ccc(C(=O)[*:1])c3nc-2c(C(=O)[*:2])c(N)c1=O; aThr = C[C@H](O)[C@H](N)C(=O)O; NMeV = CN[C@H](C(=O)O)C(C)C; ξNMeV = CNC(C(=O)O)C(C)C; ξV = CC(C)C(N)C(=O)O; Sar = CNCC(=O)O

The compounds below were run on Zika virus NS2B-NS3 protease (linked) (assay: Optimization screen NINDS Rhodamine qHTS for Zika virus inhibitors: Linked NS2B-NS3 protease assay). Settings: fluorogenic rhodamine substrate; series mostly up to 105 µM.
Description: Avindra Nath, Ph.D., National Institute of Neurological Disorders and Stroke (NINDS), Bethesda, MD
Radhakrishnan Padmanabhan, Ph.D., Georgetown University (GU), Washington D.C.
Zika Virus causes congenital defects, including microcephaly and is associated with Guillain-Barre syndrome, eningoencephalitis and myelitis in infected adult. […] Using a target-based approach, we hope to establish a screening paradigm to uncover novel, cell-active NS2B-NS3 protease (Zika Virus) specific inhibitors from NCATS' collection of small molecules using qHTS.
Four assay panel was created to identify potential Zika Virus inhibitors. Namely, (1) GU unlinked NS2B-NS3 AMC tagged protease qHTS, (2) GU unlinked NS2B-NS3 Rhodamine tagged protease qHTS, (3) NINDS linked NS2B-NS3 AMC tagged protease qHTS, (4) NINDS linked NS2B-NS3 Rhodamine tagged protease qHTS. Active compounds were re-acquired and re-screened to confirm inhibition. Inhibitors were further screened against various confirmatory and counterscreens in dose response format.
Early Translation Branch (ETB)
National Center for Advancing Translational Sciences (NCATS), Rockville, MD
National Institute of Health (NIH), Bethesda, Maryland
For the linked assay, Nath lab (NINDS) provided the purified linked NS2B-NS3 protease which is consists of hydrophilic domain of NS2B linked to the NS3 protease domain by a flexible (-GGGGSGGGG-) linker. Control compound aprotinin is obtained from Thermo Scientific (#78432; Waltham, Massachusetts). Rhodamine110 substrate ([N-Cbz]-Nle-Lys-Arg-Arg-Rhod110-Arg-Arg-Lys-Nle-[N-Cbz]) was purchased from either Genscript or Bachem.
1536-well Protease (Rhodamine110 Substrate) Assay:
Briefly, 3 microL of enzyme (25 nM final concentration), in assay buffer (10 mM Tris-HCl pH 8.0 with 0.01% Tween 20) were dispensed into a 1,536-well solid-bottom black plate (Greiner Bio One, Monroe, NC). Twenty-three nL of compounds (final concentration range 7.28 nM to 114 microM) or control Aprotinin (final concentration range 3.47 nM to 114 microM) were transferred via Wako Pin-tool (Wako Automation, Richmond, VA). Samples were incubated (room temperature, protected from light) for 15 minutes followed by a 1 microL Rhodamine110 substrate addition (1.5 microM final concentration). Plates were then immediately read on a ViewLux High-throughput CCD imager (PerkinElmer, Waltham, MA) equipped with FITC fluorescence optics (480(20) nm excitation, 540(25) nm emission), then incubated (room temperature, protected from light) for 15 minutes (~15% conversion). The change in fluorescence intensity over the 15-minute reaction period was normalized against no-inhibitor and no-enzyme controls and the resulting percent inhibition data were fitted to a 4-parameter Hill equation. Aprotinin was used as intraplate control.

Compound | Potency
CC(C)C[C@@H](NC(=O)[C@H](Cc1ccccc1)NC(=O)c1cnccn1)B(O)O | inactive
CC1OC(OC2C(O)CC(OC3C(O)CC(OC4CCC5(C)C(CCC6C5CC(O)C5(C)C(C7=CC(=O)OC7)CCC65O)C4)OC3C)OC2C)CC(O)C1O (stereo not given) | inactive
CCOc1ccc(C2C(=O)N(C3CCCCC3)CC(=O)N2Cc2ccc(F)cc2)cc1OC (stereo not given) | inactive
Cn1cnc([N+](=O)[O-])c1Sc1ncnc2nc[nH]c12 | inactive
O=C1c2cccc3c2[C@@H](CCC3)CN1[C@@H]1CN2CCC1CC2 | inactive
N[C@H](C(=O)O)c1ccc(O)cc1 | inactive
Nc1ncnc2c1ncn2[C@@H]1O[C@H](C[C@@H](N)CC[C@H](N)C(=O)O)[C@@H](O)[C@H]1O | inactive
Cc1c2oc3c(C)ccc(C(=O)N[C@@H]4C(=O)N[C@@H](C(C)C)C(=O)N5CCC[C@@H]5C(=O)N(C)CC(=O)N(C)[C@@H](C(C)C)C(=O)O[C@H]4C)c3nc-2c(C(=O)N[C@@H]2C(=O)N[C@@H](C(C)C)C(=O)N3CCC[C@@H]3C(=O)N(C)CC(=O)N(C)[C@@H](C(C)C)C(=O)O[C@H]2C)c(N)c1=O (I: [aThr]V[dP][Sar][NMeV] / II: [aThr]V[dP][Sar][NMeV]; ester I:1-I:C, II:1-II:C; linker I:N-II:N via Actinocin(9to1)) | inactive
C[S+](CC[C@H](N)C(=O)O)C[C@H]1O[C@@H](n2cnc3c(N)ncnc32)[C@H](O)[C@H]1O (stereo not given in full) | inactive
CC(C)C[C@H](NC(=O)[C@H](Cc1ccccc1)NC(=O)c1cnccn1)B(O)O | inactive
CCC(CC)(NC(=O)C(C)C)C(=O)N[C@@H](CCCN=C(N)N)C(=O)NC1(C(=O)NC(c2ccc(F)cc2)c2ccc(F)cc2)CCCC1 | inactive
CO[C@H]1C[C@@H](O[C@@H]2/C(C)=C/C[C@@H]3C[C@@H](C[C@]4(CC[C@H](C)[C@@H](C5CCCCC5)O4)O3)OC(=O)[C@@H]3C=C(C)/C(=N/O)[C@H]4OC/C(=C\C=C\[C@@H]2C)[C@]43O)O[C@@H](C)[C@H]1O | 24.8 µM (active)
O=C1c2c(O)ccc([N+](=O)[O-])c2C(=O)c2c([N+](=O)[O-])ccc(O)c21 | 12.7 µM (active) and 6.39 µM (active)
OC(c1cc(C(F)(F)F)nc2c(C(F)(F)F)cccc12)C1CCCCN1 (stereo not given) | inactive
CCOc1ccc(C2C(=O)N(C3CCCCCC3)CC(=O)N2CCc2ccc(Cl)cc2)cc1OC (stereo not given) | inactive
CO[C@H]1C[C@H](O[C@@H]2/C(C)=C/C[C@@H]3C[C@@H](C[C@]4(CC[C@H](C)[C@@H](C5CCCCC5)O4)O3)OC(=O)[C@@H]3C=C(C)/C(=N/O)[C@H]4OC/C(=C\C=C\[C@@H]2C)[C@]43O)O[C@@H](C)[C@@H]1O | inactive
C[C@H]1O[C@@H](O[C@H]2CC[C@@]3(C)[C@H](CC[C@@H]4[C@@H]3C[C@@H](O)[C@]3(C)[C@@H](C5=CC(=O)OC5)CC[C@]43O)C2)C[C@H](O)[C@@H]1O[C@H]1C[C@H](O)[C@H](O[C@H]2C[C@H](O)[C@H](O[C@@H]3O[C@H](CO)[C@@H](O)[C@H](O)[C@H]3O)[C@@H](C)O2)[C@@H](C)O1 | inactive
COc1c2occc2cc2ccc(=O)oc12 | inactive
Cc1c2oc3c(C)ccc(C(=O)N[C@@H]4C(=O)N[C@H](C(C)C)C(=O)N5CCC[C@H]5C(=O)N(C)CC(=O)N(C)[C@@H](C(C)C)C(=O)O[C@@H]4C)c3nc-2c(C(=O)N[C@@H]2C(=O)N[C@H](C(C)C)C(=O)N3CCC[C@H]3C(=O)N(C)CC(=O)N(C)[C@@H](C(C)C)C(=O)O[C@@H]2C)c(N)c1=O (I: T[dV]P[Sar][NMeV] / II: T[dV]P[Sar][NMeV]; ester I:1-I:C, II:1-II:C; linker I:N-II:N via Actinocin(9to1)) | inactive
Cc1c2oc3c(C)ccc(C(=O)N[C@@H]4C(=O)NC(C(C)C)C(=O)N5CCC[C@H]5C(=O)N(C)CC(=O)N(C)C(C(C)C)C(=O)O[C@@H]4C)c3nc-2c(C(=O)N[C@@H]2C(=O)NC(C(C)C)C(=O)N3CCC[C@H]3C(=O)N(C)CC(=O)N(C)C(C(C)C)C(=O)O[C@@H]2C)c(N)c1=O (stereo not given in full) (I: T[ξV]P[Sar][ξNMeV] / II: T[ξV]P[Sar][ξNMeV]; ester I:1-I:C, II:1-II:C; linker I:N-II:N via Actinocin(9to1)) | inactive

Compound | Potency
Nc1ccn([C@@H]2O[C@H](CO)[C@@H](O)C2(F)F)c(=O)n1 | inactive
CCc1nc(N)nc(N)c1-c1ccc(Cl)cc1 | inactive
CC(=O)Nc1ccc([C@H](C)C(=O)Nc2ncc(C(C)C)s2)cc1 | inactive
Oc1cc2ccccc2c2ccccc12 | 63.9 µM (active)
O=c1cc(-c2ccccc2)oc2cc(O)c(O)c(O)c12 | 4.94 µM (active)
O[C@@H](c1cc(C(F)(F)F)nc2c(C(F)(F)F)cccc12)[C@H]1CCCCN1 | inactive
C[C@H]1O[C@@H](O[C@H]2[C@@H](O)C[C@H](O[C@H]3[C@@H](O)C[C@H](O[C@H]4CC[C@@]5(C)[C@H](CC[C@@H]6[C@@H]5C[C@@H](O)[C@]5(C)[C@@H](C7=CC(=O)OC7)CC[C@]65O)C4)O[C@@H]3C)O[C@@H]2C)C[C@H](O)[C@@H]1O | inactive
CCCCCCCCc1ccc(CCC(N)(CO)CO)cc1 | 55.5 µM (active)
Cc1ccccc1CNc1ncnc2c1ncn2C1OC(CO)C(O)C1O (stereo not given) | inactive
COc1c(C)c2c(c(O)c1C/C=C(\C)CCC(=O)OCCN1CCOCC1)C(=O)OC2 | inactive
CCCCOc1ccc(C2C(=O)N(C3CCCCC3)CC(=O)N2C2CCCCC2)cc1 (stereo not given) | inactive
C[C@H]1O[C@@H](O[C@H]2[C@@H](O)C[C@H](O[C@H]3[C@@H](O)C[C@H](O[C@H]4CC[C@]5(C)C6C[C@@H](O)[C@]7(C)[C@@H](C8=CC(=O)OC8)CC[C@]7(O)C6CC[C@@H]5C4)O[C@@H]3C)O[C@@H]2C)C[C@H](O)[C@@H]1O (stereo not given in full) | inactive
CNC(=O)c1cc(Oc2ccc(NC(=O)Nc3ccc(Cl)c(C(F)(F)F)c3)cc2)ccn1 | 16 µM (active)
CC[C@@H]1O[C@]2(C=C[C@@H]1C)C[C@H]1C[C@H](CC=C(C)[C@@H](O[C@@H]3C[C@H](OC)[C@H](O[C@@H]4C[C@H](OC)[C@H](O)[C@H](C)O4)[C@H](C)O3)[C@@H](C)C=CC=C3CO[C@@H]4[C@@H](O)C(C)=C[C@@H](C(=O)O1)[C@]34O)O2 | inactive
Nc1nc(=S)c2[nH]cnc2[nH]1 | inactive
CC(C)(C)CC(C)(C)c1ccc(OCCOCC[N+](C)(C)Cc2ccccc2)cc1 | inactive
NC(=O)C(=O)O | inactive
O=C(O)c1ccc(-n2nc(-c3ccccc3O)nc2-c2ccccc2O)cc1 | 8.79 µM (active)
CC[C@@H](C)[C@H]1O[C@]2(CC[C@H]1C)C[C@@H]1C[C@@H](CC=C(C)[C@@H](O[C@H]3C[C@H](OC)[C@@H](O[C@H]4C[C@H](OC)[C@@H](O)[C@H](C)O4)[C@H](C)O3)[C@@H](C)C=CC=C3CO[C@@H]4[C@H](O)C(C)=C[C@@H](C(=O)O1)[C@]34O)O2 | 39.3 µM (active)
CC1O[C@@H](O[C@@H]2C(O)C[C@H](O[C@@H]3C(O)C[C@@H](OC4CC[C@@]5(C)C6CC(O)[C@@]7(C)C(C8=CC(=O)OC8)CC[C@@]7(O)C6CC[C@@H]5C4)OC3C)OC2C)CC(O)[C@H]1O (stereo not given in full) | inactive
